Screening data as filed in PubChem BioAssay.
ugtP null kill – growth inhibition of S. aureus ugtP deletion strain. actives 0.54% (n = 330,000). S. aureus RN4220 ugtP deletion, OD600 growth, 16 h. growth inhibition, % (concentration not given with the values); in the data active = growth inhibition above about 68%;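 also: plate controls were untreated wells for no effect and antibiotic for full effect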
Sa RN4220 lethal – S. aureus RN4220 growth inhibition | OD600, 16 h | inhibition, % (no concentration beside the values) | actives 0.33% (n = 330,000); in the data active = inhibition above about 85%;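 also: plate controls were untreated cells for no effect and reference antibiotic for full effect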
DUSP3 inh – blocks human VHR1 dual specificity phosphatase; recombinant VHR phosphatase, pNPP absorbance; inhibition, % at 13.3 µM; actives 0.52% (n = 290,000); AID 1654; in the data active = inhibition above about 50%
Target sequence (P51452 whole entry, looked up): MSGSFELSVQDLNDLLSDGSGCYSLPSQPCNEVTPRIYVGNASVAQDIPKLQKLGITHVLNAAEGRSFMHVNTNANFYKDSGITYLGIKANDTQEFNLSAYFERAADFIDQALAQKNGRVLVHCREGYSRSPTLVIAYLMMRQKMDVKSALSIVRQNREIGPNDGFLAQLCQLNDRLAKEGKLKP
PrPC surface inh – inhibitors of human cell surface prion protein PrPC | P04156 | TR-FRET read-out | inhibition, % at 13.8 µM | actives 0.43% (n = 370,000) | AID 720596; in the data active = inhibition above about 24%; also: 0% = median of the test wells and 100% = reference compound wells
PfHsp40 rescue – restores yeast growth despite PfHsp40 toxicity. S. cerevisiae expressing PfHsp40, growth rescue, ATP luminescence. growth rescue, % at 12.5 µM. actives 0.68% (n = 340,000); in the data active = growth rescue above about 28%, passing the limit was not always enough; inconclusive = no clear call, values can overlap the other calls;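 also: yeast W303a lacking pdr1 and pdr3 grown in galactose medium; growth measured after three days at 30 °C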
The depositor's hits bear a star; ? = inconclusive; . = no result given. Shown are actives, neighbours in structure and some others; about 1.8% of the full set was active somewhere.

SMILES	ugtP null kill	Sa RN4220 lethal	DUSP3 inh	PrPC surface inh	PfHsp40 rescue
O=[N+]([O-])c1ccc(O)c(C=Nc2ccc3c(c2)OCCO3)c1	74	92*	-4	4	2
O=C1CCC=CCC(CC(=O)N(CCO)Cc2ccccc2)C(=O)NCCO1 (centres undefined)	6	6	.	.	.
O=C1N(c2ccc3c(c2)OCCO3)C(c2ccccc2)C1(F)F (centres undefined)	8	3	13	1	43*
O=C(NN=Cc1ccc(Cl)cc1Cl)c1cccc(F)c1	19	19	.	.	.
Cc1cc(CN2CCOCC2)c(O)c(C2(C)CCCCC2)c1	99*	7	11	4	2
COc1cccc(CNC(=O)CSc2ccc(-c3ccccn3)nn2)c1	10	3	15	-1	357*
CC1COC(=O)CCCCC=CCC(CC(=O)N(CCO)Cc2ccccc2)C(=O)N1 (centres undefined)	-3	1	.	.	.
O=C(N/N=C/c1ccc[nH]1)c1sc2ccccc2c1Cl	.	.	16	8	498*
Cc1nc(SC(=Cc2ccc(-c3cccc(Cl)c3)o2)C(=O)O)n[nH]1	-21	4	.	.	.
Cc1ccc(C=NNC(=O)C[n+]2ccccc2)o1	5	3	.	.	.
CCCN1CCC(=O)N([C@H](COc2ccccc2)c2ccccc2)CC1	.	.	55*	-5	0
CN(C)C(=O)CSc1ncnc2scc(-c3ccccc3)c12	9	11	4	5	0
Cc1nc(SC(C)C(=O)Nc2cccc(C(F)(F)F)c2)c2c(C)c(C(=O)O)sc2n1 (centres undefined)	12	14	7	-3	49*
CC1(c2ccc3c(c2)OCO3)NC(=O)N(CC(=O)Nc2ccccc2[N+](=O)[O-])C1=O (centres undefined)	.	.	.	-12	-1
CC(NC(=O)c1ncn(Cc2ccccc2)c1C(=O)NC(C)c1ccccc1)c1ccccc1 (centres undefined)	4	-2	.	.	.
CCOCCCNC(=S)N(CCO)Cc1cc2cc3c(cc2[nH]c1=O)OCCO3	8	1	50*	1	2
C=CCc1cccc(C=NNC(=O)CCC(=O)Nc2ccc(C)cc2)c1O	1	5	.	.	.
CC(=O)Nc1ccc(-c2csc(N/N=C(/C)c3ccccc3)n2)cc1	.	.	6	-5	90*
Cc1ccc(C=NNC(=O)CNC(=O)COc2ccccc2)cc1	-1	2	.	.	.
Cc1[nH]n(-c2ccccc2)c(=O)c1/C=N/Nc1nncc(-c2ccccc2)n1	.	.	10	-5	262*
CCCCC(NC(=O)Cc1c(C)c2cc3c(-c4ccccc4)coc3c(C)c2oc1=O)C(=O)O (centres undefined)	100*	98*	-12	3	0
N#C/C(=C\c1cccc(Oc2ccccc2)c1)C(=O)N1CCOCC1	6	2	1	-2	235*
Cc1cccc(C(=O)NC(=S)NNC(=O)c2ccccc2Cl)c1	18	51	-5	8	64*
Cc1ccc2c(c1)C1C(CO2)C(c2ccccc2)[C@@]2(C)C(=O)NC(C)C(=O)N12 (some centres undefined)	0	2	.	.	.
Cc1ccc(Cc2c(-c3ccc(C#N)cc3)nc3ccc(C)cn23)cc1	.	.	.	-4	.
SMILES	ugtP null kill	Sa RN4220 lethal	DUSP3 inh	PrPC surface inh	PfHsp40 rescue
N#Cc1ccc2nc(-c3ccc(CN4CCC(n5c(=O)[nH]c6ccccc65)CC4)cc3)c(-c3ccccc3)nc2c1	.	.	.	-5	.
CCCn1c(=O)c(C(=O)Nc2ncccc2O)c(O)c2ccccc21	4	5	1	0	-1
NCCCCC1CNC(=O)C(=O)N1CCC12CC3CC(CC(C3)C1)C2 (centres undefined)	-3	6	.	.	.
Brc1ccc(-c2ccc(C=NNc3nncc(-c4ccccc4)n3)o2)cc1	-8	-5	.	.	.
C=CCNC(=O)N1CCC(n2nccc2NC(=O)CCCc2ccccc2)CC1	2	1	56*	-4	-2
C[C@@]12CCC=CC1C(c1ccc(C=Cc3ccccc3)cc1F)N(Cc1ccccc1)C2=O (some centres undefined)	-7	-3	.	.	.
C=C1C(=O)O[C@@H]2C[C@@H](C)[C@@H]3C4OC4C(=O)[C@@]3(C)[C@@H](O)[C@H]12 (some centres undefined)	.	.	-4	36*	3
C#Cc1ccc(C2C=C(C(=O)NC3CC3)OC(OCCCCO)C2)cc1 (centres undefined)	-2	5	.	.	.
CC(C)=CCCC1=CCC(C=NNC(N)=O)C(C)C1 (centres undefined)	93*	1	.	.	.
O=C1C=C(c2ccc(C(=O)O)cc2)CC(c2ccc(F)cc2)C1 (centres undefined)	-2	2	.	.	.
C=CCn1c(C)c(C(=O)OCC)c2cc(O)c3ccccc3c21	-9	2	21	4	-1
COC(=O)CCC(=O)NC1CC(C)(C)Cc2c1cnn2-c1ccccc1 (centres undefined)	5	-1	57*	7	-1
CC(=NNC(=O)CN1CCN(S(=O)(=O)c2ccc(Br)cc2)CC1)c1cccnc1	1	6	.	.	.
COC(=O)c1ccc(NC(=S)N(Cc2cccnc2)Cc2ccco2)cc1	-2	0	16	-1	2
COc1ccc(-c2cnnc(NN=Cc3c(C)nn(-c4ccccc4)c3Cl)n2)cc1	-19	4	.	.	.
COc1ccc(C(=O)NCC(=O)NN=Cc2ccc([N+](=O)[O-])o2)cc1OC	27	4	.	.	.
O/N=C/c1cc(Br)ccc1OCc1ccc(F)cc1	.	.	.	-3	0
CC(C)Cc1nc(N2CCCCC2)c(C#N)c2c1CCC2	86*	2	21	-2	-1
O=C(CCl)N1c2ccccc2SCC1c1ccccc1 (centres undefined)	.	.	-8	1	2
COC(=O)COC(=O)c1ccccc1NC(=O)c1ccccc1	7	-1	8	-3	245*
CC(C)NC(=O)c1cc(C2CCCCN2S(=O)(=O)c2ccc(C#N)cc2)on1 (centres undefined)	.	.	.	-1	.
O=C(CSc1nccn(-c2cccc(F)c2)c1=O)Nc1ccc(Cl)cc1F	8	0	16	10	173*
N=c1c2c(n(Cc3ccc(Br)cc3)c3c1CCC3)CCCC2	99*	41	2	11	-1
CCCCn1c(=O)c(C(=O)Nc2ncccc2C)c(O)c2ccccc21	100*	67	6	-10	?
CN(C)c1ccc(C=C2C=Cc3ccccc32)cc1	-4	-4	.	5	-1
